Inconclusive results are not listed. Active and inactive are the calls of the source. How the source made its calls, unless noted: active means hit-call score of the fitted dose curve at least 0.9, where 1 is the maximum; inactive means score below 0.9.
Legend:
[1] = CCTE_Mundy_HCI_iCellGluta_NOG_NeuriteLength: CCTE's Neurite Outgrowth Assay in iCellGluta cells for Neurite Length, Mundy Lab (AID 2284318; active means hit-call score of the fitted dose curve at least 0.9, where 1 is the maximum)
Outline: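 Automated high-content imaging of betaIII-tubulin (Alexa Fluor-488) and Hoechst-stained cells gave neurite length, normalized to the DMSO baseline.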

[2] = IUF_NPC1_cytotoxicity_72hr: Cytotoxicity Assessment at 72 hours in the Leibniz Research Institute for Environmental Medicine (IUF) Neural Progenitor Cell Proliferation Assay (NPC1) (AID 2284332; active means hit-call score of the fitted dose curve at least 0.9, where 1 is the maximum;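 further: rising LDH signal means more cytotoxicity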)
Outline: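 Human fetal neural progenitor spheres (0.3 mm) in EGF/FGF proliferation medium, 37C, exposed 72 h without renewal. LDH release in supernatant read by resorufin fluorescence; gain of signal scored relative to dynamic range.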

[3] = CCTE_Mundy_HCI_iCellGluta_NOG_NeuronCount: CCTE's Neurite Outgrowth Assay in iCellGluta cells for Neuron Count, Mundy Lab (AID 2284340; active means hit-call score of the fitted dose curve at least 0.9, where 1 is the maximum;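 further: cells fixed about 48 h after compound addition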)
Outline: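 Neuron count read by automated high-content imaging of Hoechst 33342 and betaIII-tubulin/Alexa Fluor-488 labelling in human iPSC glutamatergic neurons. Activity fitted relative to DMSO.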

[4] = CCTE_Mundy_HCI_iCellGluta_NOG_NeuriteCount: CCTE's Neurite Outgrowth Assay in iCellGluta cells for Neurite Count, Mundy Lab (AID 2284342; active means hit-call score of the fitted dose curve at least 0.9, where 1 is the maximum;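 further: chemical exposure about 48 hours starting 2 hours after plating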)
[5] = tested on: Brachyury (BRA) Protein Expression, Deisenroth Lab, TBXT (gene 6862); experiment: CCTE_Deisenroth_DEVTOX-GLR_legacy_Bra: (Legacy) CCTE's DevTox GLR-Endo Assay Evaluation of Brachyury (BRA) Protein Expression, Deisenroth Lab (AID 2284329)
Outline: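 RUES2-GLR human pluripotent cells differentiated 48 h with two 24-h-interval chemical exposures (1 nM - 200 uM, 10 points); fixed, nuclear-stained, imaged. Bra+ cell percentage (intensity 5x BMAD above pluripotent control median) fitted relative to 0.2% DMSO.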

[6] = CCTE_Deisenroth_DEVTOX-GLR_legacy_CellCount: (Legacy) Viability Assessment in CCTE's DevTox GLR-Endo Assay, Deisenroth Lab (AID 2284331); details: actives raise or lower the signal
Outline: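 Nuclei count by fluorescence high-content imaging (5 fields/well) after 48 h differentiation of RUES2-GLR cells. Two exposures, 24 h apart; 1 nM - 200 uM series; n=4. Bidirectional fit vs DMSO.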

[7] = tested on: SRY-box transcription factor 17 (SOX17) Protein Expression, Deisenroth Lab, SOX17 (gene 64321); experiment: CCTE_Deisenroth_DEVTOX-GLR_legacy_Sox17: (Legacy) CCTE's DevTox GLR-Endo Assay Evaluation of SRY-box transcription factor 17 (SOX17) Protein Expression, Deisenroth Lab (AID 2284341); details: actives raise or lower the signal
Outline: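 RUES2-GLR human pluripotent cells, seeded 24 h, then differentiated 48 h in defined media with two chemical exposures 24 h apart (1 nM - 200 uM, 10 points). Sox17+ fraction from high-content fluorescence imaging; bidirectional fit versus 0.2% DMSO.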

[8] = tested on: SRY-box transcription factor 2 (SOX2) Protein Expression, Deisenroth Lab, SOX2 (gene 6657); experiment: CCTE_Deisenroth_DEVTOX-GLR_legacy_Sox2: (Legacy) CCTE's DevTox GLR-Endo Assay Evaluation of SRY-box transcription factor 2 (SOX2) Protein Expression, Deisenroth Lab (AID 2284346)
Outline: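 RUES2-GLR human pluripotent cells seeded 24 h, then differentiated 48 h in defined media with two chemical doses 24 h apart (10-point, 1 nM–200 uM). Fixed, nuclear-stained, imaged; % Sox2+ cells (>5x BMAD over endoderm control median), DMSO-subtracted, fitted upward.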

[9] = CCTE_Deisenroth_5AR_NBTE_donor: CCTE's 5alpha-reductase NanoBRET Target Engagement Assay […], Deisenroth Lab (AID 2284319); details: actives raise or lower the signal
Outline: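 Donor NanoLuc luminescence at 460-20 nm is the read-out, serving artifact detection. Transiently expressed SRD5A2-NanoLuc in HEK293T; 5 h total chemical exposure, testosterone tracer added for the final 2 h; fitting bidirectional relative to DMSO baseline.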

[10] = CCTE_Deisenroth_5AR_NBTE_acceptor: CCTE's 5alpha-reductase NanoBRET Target Engagement Assay - Autofluorescence Screen, Deisenroth Lab (AID 2284321); details: actives raise or lower the signal;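 further: compound fluorescence in the acceptor channel under 460 nm excitation flags autofluorescence artifacts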
Outline: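 Acceptor-channel fluorescence flags artifacts, with excitation fixed at 460 nm. Nominal 100 uM chemical samples were read in triplicate runs, and signal changes were fitted in both directions relative to DMSO.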

[11] = tested on: SRD5A2 (gene 6716); experiment: CCTE_Deisenroth_5AR_NBTE_ratio: CCTE's 5alpha-reductase NanoBRET Target Engagement Assay - Ratio, Deisenroth Lab (AID 2284322); details: actives raise or lower the signal
Outline: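 HEK293T transiently expressing SRD5A2-NanoLuc; cells exposed to chemical (8-point, 10 nM - 29.9 uM) for 5 h total, testosterone tracer added for final 2 h. NanoBRET acceptor/donor ratio (650/460 nm), bidirectional fit vs DMSO.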

[12] = CCTE_Deisenroth_H295R-HTRF_384WELL_ESTRADIOL: CCTE's H295R-HTRF Assay Evaluation of Estradiol Concentration, Deisenroth Lab (AID 2284361); details: actives raise or lower the signal
Outline: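 H295R cells exposed 48 h to chemicals at 0.001 - 100 uM final (nine points, triplicate); estradiol in conditioned medium measured by HTRF immunoassay, fitted bidirectionally versus DMSO. Viability by CellTiter-Glo on same plates.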

[13] = CCTE_Deisenroth_H295R-HTRF_384WELL_TESTOSTERONE: CCTE's H295R-HTRF Assay Evaluation of Testosterone Concentration, Deisenroth Lab (AID 2284373); details: actives raise or lower the signal
Outline: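 Secreted testosterone was quantified by HTRF immunoassay of medium from human adrenocortical H295R cells after 48 h chemical exposure at 0.001–100 uM final. Gain or loss was fitted against DMSO. ATP-based viability was read on matched wells, five experimental replicates.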

[14] = CCTE_Deisenroth_H295R-HTRF_384WELL_CTOX: Cytotoxicity Assessment in CCTE's H295R-HTRF Assay, Deisenroth Lab (AID 2284380; active means hit-call score of the fitted dose curve at least 0.9, where 1 is the maximum)
Outline: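 H295R adrenocortical carcinoma cells plated 24 h, then exposed 48 h to nine-point series 0.001–100 uM final, triplicate, n=5. ATP measured by CellTiter-Glo 2.0 luminescence on same plates after medium collection; loss versus DMSO.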

Which outcome [1] does the source give for `Cc1c(C(=O)c2c[nH]n(C)c2=O)ccc(S(C)(=O)=O)c1C1=NOCC1` here?
Its outcome is “inactive”.

And the outcome [2]?
The outcome was “inactive”.

And the outcome [3]?
Its outcome is “inactive”.

And the outcome [4]?
The outcome was “inactive”.

With `CC1(C)[C@@H]2CC[C@@]1(C)C(=O)C2` as the molecule, how does the outcome [5] read?
Its outcome is “inactive”.

And the outcome [6]?
Its outcome is “inactive”.

What about the outcome [7] of the same molecule?
The outcome was “inactive”.

What about the outcome [8] of the same molecule?
Its outcome is “inactive”.

What does the source list for `CCCCNS(=O)(=O)c1ccccc1`?
outcome [1]: inactive; outcome [2]: inactive; outcome [3]: inactive; outcome [4]: inactive

For `CC(C)(C)NC(=O)[C@H]1CC[C@H]2[C@@H]3CC[C@H]4NC(=O)C=C[C@]4(C)[C@H]3CC[C@]12C`, which outcome [9] is on record?
The outcome was “inactive”.

And the outcome [10]?
Its outcome is “inactive”.

And the AC50 [11]?
Its AC50 is 7.34 nM (active).

What about the outcome [12] of the same molecule?
The outcome was “inactive”.

What about the outcome [13] of the same molecule?
The outcome was “inactive”.

And the outcome [14]?
Its outcome is “inactive”.

What does the source list for `C=C[C@@]1(C)CC(=O)[C@]2(O)[C@@]3(C)[C@@H](O)CCC(C)(C)[C@@H]3[C@H](O)[C@H](OC(C)=O)[C@@]2(C)O1`?
AC50 [9]: 9.91 µM (active); outcome [10]: inactive; outcome [11]: inactive; AC50 [12]: 3.68 µM (active); AC50 [13]: 566 nM (active); outcome [14]: inactive

— PubChem BioAssay (EPA / NIEHS)
